Potency data for three compounds are collected here from PubChem BioAssay AID624391 (National Center for Advancing Translational Sciences (NCATS), 2012).

Active and inactive are the calls of the source. Calls follow the shape of the dose curve; as a rule, active = well fitted curve in the direction sought with a large enough effect; inactive = no such curve, though single readings can be large or run the other way.

Chain of Pyruvate kinase PKM (Homo sapiens) (P14618 whole entry, looked up, canonical isoform): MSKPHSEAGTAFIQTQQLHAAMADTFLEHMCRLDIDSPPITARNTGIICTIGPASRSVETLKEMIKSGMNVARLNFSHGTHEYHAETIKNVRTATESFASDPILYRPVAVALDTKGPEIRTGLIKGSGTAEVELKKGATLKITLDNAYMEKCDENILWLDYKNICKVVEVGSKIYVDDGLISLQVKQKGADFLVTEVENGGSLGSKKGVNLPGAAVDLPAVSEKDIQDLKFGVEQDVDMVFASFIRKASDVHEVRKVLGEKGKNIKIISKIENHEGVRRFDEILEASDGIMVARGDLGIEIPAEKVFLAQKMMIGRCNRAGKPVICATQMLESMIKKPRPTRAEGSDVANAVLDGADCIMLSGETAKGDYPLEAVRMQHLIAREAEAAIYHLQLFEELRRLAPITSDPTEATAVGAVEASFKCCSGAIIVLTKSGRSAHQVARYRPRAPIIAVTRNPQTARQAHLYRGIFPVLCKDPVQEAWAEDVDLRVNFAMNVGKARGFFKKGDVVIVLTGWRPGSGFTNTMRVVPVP

This assay has as its target Pyruvate kinase PKM (Homo sapiens) (UniProt P14618). Nature of the assay: qHTS for Activators of Human Muscle Isoform 2 Pyruvate Kinase: Extended Characterization for Probe 2. The conditions noted are these: purified hPK-M2, Kinase-Glo ATP luminescence, 1 h. The method, then:
Human pyruvate kinase muscle 2 (hPK-M2) enzyme was supplied as a highly purified (>95% pure) preparation from Harvard Medical School and assayed for its ability to generate ATP from ADP using phosphoenolpyruvate (PEP) as a substrate. ATP generation was detected in a coupled reaction by luciferase-mediated luminescence, an ATP-dependent process. […] The enzyme was assayed at an intermediate level of activity to screen for both inhibitors and activators. NIH Chemical Genomics Center [NCGC] NIH Molecular Libraries Probe Centers Network [MLPCN] MLPCN Grant: MH085679 Assay Submitter (PI): Matthew G. Vander Heiden, Harvard Medical School
Three uL of substrate mix (at r.t.) in assay buffer (50 mM Imidazole pH7.2, 50 mM KCl, 7 mM MgCl2, 0.01% Tween 20, 0.05% BSA) was dispensed into white solid bottom 1,536 well microtiter plates so that the final concentrations of substrates in the assay were 0.1 mM ADP and 0.5 mM PEP. 23 nL of compound were delivered by a pin tool and 1 uL of enzyme mix (final concentration of 0.1 nM) in assay buffer (4 degree Celsius) was added. Plates were incubated at room temperature for 1 hour. Two uL of detection mix (Kinase-Glo, Promega; at 4 degree Celsius protected from light) was added and luminescence read by a ViewLux (Perkin Elmer) at 1 second exposure/plate. Data were normalized to the uninhibited (column 3) and AC100 inhibition (no enzyme in column 2). To monitor activation, the first column contained a titration of the activator, NCGC00031955-03 (16-point 1:2 dilutions in duplicate starting at 57 uM) and the first 16 rows of column 4 contained 57 uM of NCGC00031955-03.
A general note: In qHTS, concentration-response curves come from the screen itself.
`O=S(=O)(c1ccc2c(c1)OCCO2)N1CCN(S(=O)(=O)c2c(F)cccc2F)CC1`: the Potency is 81.9 nM (active).

As to `Cc1ccc(NS(=O)(=O)c2ccc3c(c2)CCC(=O)N3)cc1C`, the Potency is 163 nM (active).

As for `COc1cccc(Cn2ncc3c4sc(S(C)=O)cc4n(C)c3c2=O)c1` (stereo not drawn), the Potency was 73 nM (active).
